AmpC nodet inh: inhibitors of E. coli AmpC beta-lactamase without detergent; Potency, µM (doses to about 28.7 µM); 71,000 compounds, 1.8% hits; AID 585; P00811; AmpC nitrocefin hydrolysis, absorbance 480 nm, no detergent
Target sequence (P00811 whole entry, looked up): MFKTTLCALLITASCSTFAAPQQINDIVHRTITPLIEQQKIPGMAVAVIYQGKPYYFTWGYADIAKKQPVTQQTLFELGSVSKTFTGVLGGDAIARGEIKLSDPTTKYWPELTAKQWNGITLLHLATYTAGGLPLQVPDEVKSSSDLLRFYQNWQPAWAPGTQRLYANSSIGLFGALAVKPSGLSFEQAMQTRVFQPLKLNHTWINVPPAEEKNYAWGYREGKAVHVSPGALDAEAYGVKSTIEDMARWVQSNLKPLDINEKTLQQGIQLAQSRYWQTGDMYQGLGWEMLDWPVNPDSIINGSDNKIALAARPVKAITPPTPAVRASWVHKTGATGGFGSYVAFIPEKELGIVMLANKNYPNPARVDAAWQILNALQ
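Enzyme, pH 7.0 phosphate. Compound titrations were pre-incubated with AmpC for 15 min at room temperature before nitrocefin (stock 800 uM) addition; product formation was recorded at 480 nm every 20 s for 4 min.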
LT uptake inh: anthrax lethal toxin internalization inhibition; Cells, anthrax lethal toxin internalization, FRET ratio (460/530); Potency, µM (doses to about 40 µM), hits mostly inhibitors; 70,000 compounds, 0.67% hits; AID 912; also: nearly all actives have a fitted effect of over 50% in size
Prx2 Sm inh: blocks S. mansoni peroxiredoxin 2 enzymatic activity; AID 448; Potency, µM; S. mansoni Prx2 activity coupled to TGR/GSH (TGR is thioredoxin glutathione reductase), NADPH fluorescence loss, qHTS; 65,000 compounds, 0.07% hits
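Prx2 activity was followed as the loss of NADPH fluorescence (ex 365/em 450 nm), read every 30 sec for 8 min after H2O2 start. The enzyme mix (50 nM Prx2, 25 nM TGR, GSH, NADPH; pH 7.4 phosphate buffer) was incubated with compound for 15 min at room temperature first.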
AmpC det inh: AmpC beta-lactamase inhibition, detergent assay; AID 584; Potency, µM (doses to about 28.7 µM); P00811; 71,000 compounds, 0.09% hits; purified AmpC, nitrocefin hydrolysis with detergent; active = well fitted curve in the direction sought with a large enough effect; inconclusive = small, poorly fitted or top-dose-only effect
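E. coli AmpC (5.3 nM) in 20 mM phosphate pH 7.0 with 0.01% Triton X-100, preincubated 15 min RT with compound; nitrocefin (2 uL of 800 uM stock) hydrolysis followed by 480 nm absorbance every 20 s over 4 min.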
Numbers stand for hits; - = inactive; ? = inconclusive; . = no result shown; [ ] = remark or other dose. In the library only some 2.4% were active in any assay of this set; here they are far more common. Unless noted, calls follow the shape of the full dose curve.

SMILES	AmpC nodet inh	LT uptake inh	Prx2 Sm inh	AmpC det inh
CCOC(=O)N1CCN(c2c(N3CCOCC3)c(=O)c2=O)CC1	4µM[single pt active]	-	-	-
CCCCCCN(C(=O)CCCCCN1C(=O)NC(C2CC2)C(C(=O)OCc2ccccc2)=C1C)C(C(=O)NCCCC)c1ccc(OCC(=O)OC)c(C(=O)OC)c1 (stereo not given)	-	?	.	-
O=[N+]([O-])/C=C/c1ccccc1	-	4µM	.	-
O=C1c2sc3nc4c(c(=O)n3c2C(=O)N1c1ccccc1)CCC4	-	-	-	-
CN1CCc2nc(N)nc(-c3nc(N)nc4c3CN(C)CC4)c2C1	-[5.75 µM]	-[8 µM]	-	-[5.75 µM]
O=c1oc2cc(N=Cc3ccc4c(c3)OCO4)ccc2c2ccccc12	-[5.75 µM]	-[8 µM]	-	-[5.75 µM]
COC(=O)N[C@H](c1ccccc1)[C@@]1(C)C[C@@H]1[C@@H](C)C(=O)Nc1ccc2ccccc2c1	-	10µM	-	-
CCCCOc1ccc(-c2c(C#N)c(N)nc(SCC(N)=O)c2C#N)cc1	20µM[single pt active]	?	-	-
CC(C)c1cc(C(=O)Nc2cc(Cl)ccc2O)no1	-	?	-	-
Cc1c(C(=O)NCc2ccc3c(c2)OCO3)oc2ccc(S(=O)(=O)N3CCC(C)CC3)cc12	-	-	-	-
NCCCCN	-	-	-	-
COC(=O)C/C=C\[C@@H](C)[C@@H](/C=N\OC[C@@H](O)[C@H]1O[C@H]2OC(C)(C)O[C@H]2[C@@H]1O)NS(=O)(=O)c1ccc(C)cc1	.	-[1.6 µM]	.	.
NCCSS(=O)(=O)CCN	-[5.75 µM]	-[8 µM]	-	-[5.75 µM]
N#Cc1c(N)nc(N2CCCC2)c(C#N)c1-c1ccc(Cl)cc1	-	1µM	-	-
O=C(c1ccco1)N1CCC2(CC1)CCN(C(c1ccccc1)c1ccccc1)CC2	-	-	-	-
CN(C)c1oc(-c2ccccc2F)nc1C#N	4µM[single pt active]	-	-	-
CC1CN(C(=O)Nc2ccc3snnc3c2)c2ccccc21 (stereo not given)	2µM	?	-	-
Cc1ccc2c(c1)NC(=O)C(CC(=O)NCCCN1CCCC1)O2 (stereo not given)	4µM[single pt active]	-	-	-
CN(CCC#N)C(=O)Cn1nc(Cc2ccncc2)c2ccccc2c1=O	3.98µM[single pt active]	-	-	-
O=C(OCC(=O)c1cccs1)c1ccc(NC(=O)c2ccco2)cc1	15.8µM[single pt active]	-	-	-
CCOc1ccc(C2CC(c3ccc(F)cc3)n3ncnc3N2)cc1 (stereo not given)	4µM[single pt active]	-	-	-
O=C(Nc1cccc(-c2cn3cccnc3n2)c1)c1ccc(Br)o1	-	-	-	-
COc1ccc(C(=O)N2CCC3(CCCN(Cc4ccccc4)C3)CC2)cc1	-	?	-	-
NCC[C@H]1CCC[C@H](CCN)N1	-	-	-	-
O=C(O)/C(=C\c1ccccc1)Cc1ccccc1	-[5.75 µM]	-[8 µM]	-	-[5.75 µM]
SMILES	AmpC nodet inh	LT uptake inh	Prx2 Sm inh	AmpC det inh
O=C(Nc1cnn(Cc2ccc(Cl)cc2Cl)c1)c1noc2c1CCCC2	3.98µM[single pt active]	?	-	-
CCOC(=O)Cc1csc(-n2sc3ccccc3c2=O)n1	-	3.2µM	-	-
O=C(Nc1ncc(Br)s1)C(Cc1ccccc1)n1cccc1 (stereo not given)	12.6µM	?	-	-
CCOc1ccc2[nH]c(C)c(CN(C)C)c(=O)c2c1	-	?	.	-
COCC(=O)N1CCC[C@@]2(CCN(Cc3nccs3)C2)C1	-	-	-	-
CC(=O)O[C@]1(C(C)=O)CC[C@@H]2[C@@H]3C=C(Cl)C4=CC(=O)[C@H]5C[C@@H]5[C@]4(C)[C@H]3CC[C@]21C	-	?	-	-
CN(C)c1cc(NC(=O)CN2CCOCC2)c2ccccc2n1	3.98µM[single pt active]	-	-	-
COc1ccccc1N1CCN(C(=O)CCCC2=NS(=O)(=O)c3ccccc3N2)CC1	4µM[single pt active]	-	-	-
C=CC(=O)OCCCC	-	-	.	-
CCOc1ccc(N(CC(=O)Nc2ccc(C)cc2)S(=O)(=O)c2c(C)noc2C)cc1	-	?	-	-
CC(=O)OC[C@H]1O[C@@H](ON=C(C)C)[C@H](OC(C)=O)[C@@H](OC(C)=O)[C@H]1OC(C)=O	.	-[1.6 µM]	.	.
COc1ccc(NC(=O)Nc2c(C)n(C)n(-c3ccccc3)c2=O)cc1	4µM[single pt active]	-	-	-
O=C(CCCN1CCC2(CC1)C(=O)N(Cc1cccc(F)c1)CN2c1ccccc1)c1ccc(F)cc1	20µM[single pt active]	?	-	-
CC(C)=CCc1c2c(c3occ(-c4ccc(O)c(O)c4)c(=O)c3c1O)C=CC(C)(C)O2	4µM[single pt active]	?	-	-[5.75 µM]
O=C(Oc1cccc(-n2cnnn2)c1)c1sc2ccccc2c1Cl	13µM[single pt active]	-	-	-
CO/N=C(\C)CCN1CCCCc2nc(C)c(C)cc21	.	-[8 µM]	.	.
CC1C(c2ccccc2)N(C)CCC12NC(=O)NC2=O (stereo not given)	-	-	-	-
N#C[C@H](C(=O)O)C(c1c(Cl)cccc1Cl)[C@H](C#N)C(=O)O	-[5.75 µM]	-[8 µM]	-	-[5.75 µM]
S=C1NC=NC2N=CNC12 (stereo not given)	-	-	.	-
COc1cccc(NS(=O)(=O)c2nc3nc(C)cc(C)n3n2)c1	3.98µM[single pt active]	-	-	-
O=C(NCCN1CCOCC1)N1CCOCC1	-	-	-	-
COc1cccc2c1C(=O)c1c(O)c3c(c(O)c1C2=O)C[C@](O)(C(=O)CO)C[C@@H]3O[C@H]1C[C@H](N)[C@@H](O)[C@H](C)O1	-[5.75 µM]	-[8 µM]	-	-[5.75 µM]
C=CCn1c(COc2ccc(CC)cc2)nnc1SC/C(O)=C(\C#N)c1nc2ccccc2[nH]1	1.3µM	-	-	-
O=C(NCc1ccc2c(c1)OCO2)C1CCC(CNc2c(N3CCCCC3)c(=O)c2=O)CC1 (stereo not given)	3.98µM[single pt active]	?	-	-
O=C(NCCN1C(=O)C2C3C=CC(C3)C2C1=O)N1CCOCC1 (stereo not given)	4µM[single pt active]	-	-	-
SMILES	AmpC nodet inh	LT uptake inh	Prx2 Sm inh	AmpC det inh
CN(C)C(=O)Cn1nc(-c2ccccc2)c2ccccc2c1=O	-	-	-	-
Cn1cccc1Cc1nnc(SCC(N)=O)n1-c1ccc(F)cc1	3.98µM[single pt active]	-	-	-
CC1(C)O[C@@H]2O[C@H]([C@H](O)CO/N=C3/[C@H]4O[C@@H]4[C@@H](O)[C@H]4[C@H]3CCn3c(=O)n(-c5ccccc5)c(=O)n34)[C@@H](O)[C@@H]2O1	.	-[8 µM]	.	.
Cc1oc(-c2ccc(Cl)cc2)nc1CS(=O)CC(=O)NCCN1CCCC1 (stereo not given)	3.98µM[single pt active]	-	-	-
CSc1nc(N)c(C#N)c(-c2ccc(Cl)cc2)c1C#N	?	?	-	-
CCCCNc1cc(=O)n(C)c(=O)[nH]1	3.98µM[single pt active]	-	-	-
CCn1cc(C(=O)NCCCOC)c(=O)c2cc(S(=O)(=O)N(C)C)ccc21	3.2µM[single pt active]	-	-	-

Screens deposited in PubChem by National Center for Advancing Translational Sciences (NCATS).
